Consider 54 sequences from publication PMC7819943, “Rice protein-binding microarrays: a tool to detect cis-acting elements near promoter regions in rice”.

The full ranking holds about 68,000 sequences; the median of “fluorescence intensity (a.u.)” is about 9,100, and the highest 2% start at about 16,000. Many of the other results were omitted from the sample, so the highest values are more common in it than they were.

Sequence of OsWRKY34 (Q0JBA9 entry or part of it): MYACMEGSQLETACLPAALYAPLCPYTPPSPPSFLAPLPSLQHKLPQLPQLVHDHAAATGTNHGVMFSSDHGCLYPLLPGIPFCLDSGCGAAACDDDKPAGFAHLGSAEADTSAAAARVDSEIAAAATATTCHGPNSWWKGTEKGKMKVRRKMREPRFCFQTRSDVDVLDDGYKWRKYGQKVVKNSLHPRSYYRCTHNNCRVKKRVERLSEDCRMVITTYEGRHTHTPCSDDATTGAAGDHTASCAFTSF

This assay has as its target OsWRKY34 (Oryza sativa, UniProt Q0JBA9 1-250). Briefly: protein-binding microarray (RPBM); PBS, 2% BSA, 51.3 ng/ul salmon testes DNA, 50 uM zinc acetate, 200 nM TF, 25 C, 1 h; high values mean tight binding. The conditions noted are these: protein: recombinant; tags: N-terminal polyhistidine and DsRed monomer fusion (pET32a); label: CyDye5-dUTP incorporated in the synthesized complementary strand; 3' TTTTT single-stranded linker to array surface; dsDNA, one strand shown. The method, boiled down: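 Polyhistidine-tagged DsRed fusions of transcription factors, joined at the N-terminus, were expressed in E. coli BL21-CodonPlus and isolated on Ni–NTA. They were incubated at 200 nM for 1 h at 25 °C on a custom Agilent array, double-stranded and BSA-blocked, in PBS with 2% BSA, salmon testes DNA and 50 µM zinc acetate. The binding signal is per-feature fluorescence intensity (arbitrary units) read on an Axon 4000B scanner after washing.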
In the case of “TTAGGTGTTTTGTAGTAGTGTAATGGGGCATATTCGTGGGCGGAGTCACCTAGTGCAG”, the binding signal is 8270 fluorescence intensity (a.u.).

“ACTCCAGCATGATCCACAACACCACTCACCTCATGATTTTCGGAGTCACCTAGTGCAG”: the binding signal is 8770 fluorescence intensity (a.u.). In the case of “TGTCCAGTCGTCACCCTGCTGCTTCCCTGCCACTGCCCTACGGAGTCACCTAGTGCAG” it was 17000 fluorescence intensity (a.u.). As for “CGCCGTTGACTTTTTGTTTAACGTTTGACCATTTGTCTTACGGAGTCACCTAGTGCAG”, the binding signal is 24400 fluorescence intensity (a.u.).

Turning to “AGTTAGTCAAGCGTATCCTATTTTACGTGCCCGCGCGAATCGGAGTCACCTAGTGCAG”, the binding signal is 9610 fluorescence intensity (a.u.). Turning to “TGTGGCGGGGAGGGAGGGAGGGAGAAGGGGCGGCGTGTTGCGGAGTCACCTAGTGCAG”, the binding signal was 16600 fluorescence intensity (a.u.). Then “GGTCGCCGGATCGCGGGAGGGAGGGAGGGAGGGAGGGAGGCGGAGTCACCTAGTGCAG”, with 14100 fluorescence intensity (a.u.); and “GTTAAATTCGAGGGGTTTCTTGTAATTTCGGGGTGGATAACGGAGTCACCTAGTGCAG”, with 16500 fluorescence intensity (a.u.). Take “AGTCGCAGTGGTTTTGGTTGGTTGGTTGATTACATTTTGACGGAGTCACCTAGTGCAG”: the binding signal is 20000 fluorescence intensity (a.u.). In the case of “ATTTTACTCTTTTGACTATATTGGTTCGGTTGAAGTTTTACGGAGTCACCTAGTGCAG” it was 23100 fluorescence intensity (a.u.); in that of “ACTTTATCTTTGCCGCCGGCCGCCACAACTGCTTCTACGGCGGAGTCACCTAGTGCAG”, 9180 fluorescence intensity (a.u.); in that of “GTATGACTTCTCCGTTTTTATATTTGCACTAATTTTTTAACGGAGTCACCTAGTGCAG”, 11200 fluorescence intensity (a.u.).

Consider “AACCCTCATCTACTTCTGGCCCTCTAAGAGTTCTCCACTACGGAGTCACCTAGTGCAG”, for which the binding signal was 8400 fluorescence intensity (a.u.).

Take “GTCCAGGTTGGTTTTCATGGGTCGAGTGGCATCAGATGGGCGGAGTCACCTAGTGCAG”: the binding signal is 10100 fluorescence intensity (a.u.). As to “CCTATATCATCCTTTGATAAGATCGACTGTTTGCTATTTACGGAGTCACCTAGTGCAG”, the binding signal is 9940 fluorescence intensity (a.u.). In the case of “GGTTTCCTCATATGCCCTTGAAAATTTGCTATTCCTCTGTCGGAGTCACCTAGTGCAG” it was 22700 fluorescence intensity (a.u.); in that of “CTATACTCACCCACTTGCCAATTTGCCATTGCCAACACCTCGGAGTCACCTAGTGCAG”, 9100 fluorescence intensity (a.u.). Regarding “GTAGCATGCTTCTATCCTGTCCCGGTGTTTGTCGTACATTCGGAGTCACCTAGTGCAG”, the binding signal was 10200 fluorescence intensity (a.u.). Turning to “TGTAAGTCATTCCACCATTTCCCACATTCATATTGATGCCCGGAGTCACCTAGTGCAG”, the binding signal was 8890 fluorescence intensity (a.u.).

For the sequence “AGCAAATTCCTTTATGTTTTTTCTTATGTCTTCTCCAGCTCGGAGTCACCTAGTGCAG”, the binding signal is 9040 fluorescence intensity (a.u.). For the sequence “TTTTTCACGGGGATGGGTCGGGGATTGTTGACTGATAAAGCGGAGTCACCTAGTGCAG”, the binding signal is 21700 fluorescence intensity (a.u.).

On to “ACTTTAGTTTTTTTCCGTTGCAGCACACGGTTTTTTTTAACGGAGTCACCTAGTGCAG”, for which the binding signal was 9170 fluorescence intensity (a.u.). “GGGGAGGTTGCTGCTGCTGCTGGGCGGGTGGGCGGAGGGGCGGAGTCACCTAGTGCAG”: the binding signal is 28100 fluorescence intensity (a.u.).

For the sequence “ACCACCACCCTGATGGATCTTGGCTCTAGCTCCTGGTTTTCGGAGTCACCTAGTGCAG”, the binding signal was 8110 fluorescence intensity (a.u.). With “TATACTCCCTCCATTTCAAAATGTTTGACACCGTTGACTTCGGAGTCACCTAGTGCAG”, the binding signal is 9590 fluorescence intensity (a.u.). As for “TCCCCTTCGCCCTTCGTCGTCGTCGTCGTCGTCGTTCGTCCGGAGTCACCTAGTGCAG”, the binding signal was 8050 fluorescence intensity (a.u.). In the case of “GACAACGGTCAAATATGTGCTAAAAAGTCAACGGTATCAACGGAGTCACCTAGTGCAG”, the binding signal is 11600 fluorescence intensity (a.u.).

“TTCTTCGTTTTTCTGAGTACGATCTCCCAGGGTTATAATCCGGAGTCACCTAGTGCAG”: the binding signal is 8850 fluorescence intensity (a.u.).

“TTGACGCCGTTGACTTTTTAGTACATGTTTGACCATTCGTCGGAGTCACCTAGTGCAG”: the binding signal is 49900 fluorescence intensity (a.u.).

Consider “TGAGAAAGAGAGAGAGAGGGAGATGGCTGGGGAGACGGGGCGGAGTCACCTAGTGCAG”, for which the binding signal is 9660 fluorescence intensity (a.u.). With “TTCGAAATGTTTGACGCCGTTGACTTTTTAGCATATGTTTCGGAGTCACCTAGTGCAG”, the binding signal was 13200 fluorescence intensity (a.u.). With “TTGCAGCTGTCCTCTCTACCTTAACCCTTTGACCAGTGCTCGGAGTCACCTAGTGCAG”, the binding signal is 9130 fluorescence intensity (a.u.). Then “AACCCGTTCACACACATTGTCAGGGACCAGCTCATTACTTCGGAGTCACCTAGTGCAG”, with 10400 fluorescence intensity (a.u.); and “CCGCCGGACTCTCAAAATCCCAAGTCTCAACTCGATCAGCCGGAGTCACCTAGTGCAG”, with 8170 fluorescence intensity (a.u.); and “ATGGTGGGCTGTGGGTGCATGGTTTTGCTGGTCGCACCCACGGAGTCACCTAGTGCAG”, with 11100 fluorescence intensity (a.u.).

As for “GTCGTCCAATGGCATGCCTCGCCCTGATTTTTATCGGGCCCGGAGTCACCTAGTGCAG”, the binding signal was 12700 fluorescence intensity (a.u.). “ATACTTAATTAATCATTCGCTAATGGACCACTCTGTTTTCCGGAGTCACCTAGTGCAG”: the binding signal is 8430 fluorescence intensity (a.u.). For “TTTACTAAACTCGATCAGTTCTTCCCATATACTCTTGTGACGGAGTCACCTAGTGCAG”, the binding signal was 9070 fluorescence intensity (a.u.). As to “GACGGTGGCCATTCTAATTCCTCTATTGCAGGGTCTAACTCGGAGTCACCTAGTGCAG”, the binding signal was 8310 fluorescence intensity (a.u.).

As for “TACATACTCCTACTCCGTAGTTTGCTGCTTTGTTGGATTCCGGAGTCACCTAGTGCAG”, the binding signal was 12900 fluorescence intensity (a.u.). Consider “AGTGGTGATCGCCGCGGTTGGGTTTCTTGGATTGGGCTGTCGGAGTCACCTAGTGCAG”, for which the binding signal was 8720 fluorescence intensity (a.u.). “ACCAGCTTTCTTTCTCGTGCTTTCCTCTTCTTCTTTTTTTCGGAGTCACCTAGTGCAG”: the binding signal is 10900 fluorescence intensity (a.u.). Then “CCTCATCCCGTCCAGCGTTCACCCGACGTCGCCCGTCGCACGGAGTCACCTAGTGCAG”, with 10500 fluorescence intensity (a.u.); and “GGTCAAATACGTACTAAAAAGTCAACGGTGTCAAACATTTCGGAGTCACCTAGTGCAG”, with 12900 fluorescence intensity (a.u.); and “TGACAGCGGTAGATGTGGGTGGTGGTGGGAGGGGAGGATGCGGAGTCACCTAGTGCAG”, with 16200 fluorescence intensity (a.u.). Turning to “CGCGGGAATCGGCCGGCGACGTGGGGAGGTGGGGAGGAGACGGAGTCACCTAGTGCAG”, the binding signal is 8900 fluorescence intensity (a.u.). In the case of “AATTGACTTTTTTATGCTAATTTTCCCTCTAATTACTTGTCGGAGTCACCTAGTGCAG” it was 18400 fluorescence intensity (a.u.); in that of “TTTCTTGGCTGGTTTGGTTGTGGATTGGATTGGATTGGGTCGGAGTCACCTAGTGCAG”, 16100 fluorescence intensity (a.u.). For “CTGTTGTTCTGTATATTGTGGTGGGTGTTGATTTGCGGGTCGGAGTCACCTAGTGCAG”, the binding signal was 12800 fluorescence intensity (a.u.). In the case of “TGTTATGCAAATGTGCAAATGCAAAAGTTGGCCGCAAGAACGGAGTCACCTAGTGCAG”, the binding signal is 17600 fluorescence intensity (a.u.). Regarding “GTTAGCTTCTACATTTCTCGTTTCTGCTGAAAATAGTGGACGGAGTCACCTAGTGCAG”, the binding signal was 9540 fluorescence intensity (a.u.). Then “CTACTGCTTTCTTTCTTTCTCTATTGCAGTCTACCTCCTACGGAGTCACCTAGTGCAG”, with 11400 fluorescence intensity (a.u.); and “GGAGGGTGGAGGGCGGAGGACGGAGGTGGTGGCGCCGCGCCGGAGTCACCTAGTGCAG”, with 9550 fluorescence intensity (a.u.); and “GACTAATAGCTTCAGTTTTGCATGCGATGGCCACTCAAATCGGAGTCACCTAGTGCAG”, with 10100 fluorescence intensity (a.u.).
